Measurements: PubChem BioAssay (NCATS)
Several values for one entry are separate records, joined by “and”; a condition that tells them apart may be missing. Equal values may be shown once. Records with an inconclusive call do not appear. A call without a number means that no potency is given here. A number with no mark means an inactive call. Activity calls are given as the source filed them. Unless noted, the call rests on the fitted dose curve; in most records, active means well fitted curve in the direction sought with a large enough effect; inconclusive means small, poorly fitted or top-dose-only effect, or another doubt; inactive means no such curve, though single readings can be large; an effect the other way counts as inactive or inconclusive. Peptide text beside a SMILES is read from it.

What was measured:
[1] = target: ATP-dependent 6-phosphofructokinase (Trypanosoma brucei brucei) (UniProt O15648); test: qHTS Assay to Find Inhibitors of T. brucei phosphofructokinase: hit validation (AID 492961);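 further: luminescence reports ADP formed as PFK phosphorylates fructose-6-phosphate with ATP; series mostly up to about 51 µM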
Procedure, shortened: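 Percent activity derived from corrected luminescence, normalized between 0x and 1x enzyme controls, then fitted to concentration-response curves. Conditions: 1.25 nM PFK, 0.1 mM ATP, 0.5 mM F6P, 45 min RT.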

[2] = target: Ubiquitin carboxyl-terminal hydrolase 1 (Homo sapiens) (UniProt O94782); test: Inhibitors of USP1/UAF1: Pilot qHTS (AID 504865); further: nearly all actives have a fitted effect of over 35% in size; further: potency means the concentration at half of the fitted maximal effect
Procedure, shortened: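 USP1/UAF1 complex at 1 nM preincubated 15 min at room temperature with compound, then Ub-Rho substrate added at 150 nM final. Fluorescence (480/540 nm) read kinetically in 50 mM HEPES pH 7.8, 0.5 mM EDTA, 1 mM TCEP, 0.1 mg/ml BSA, 0.01% Tween-20.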

[3] = target: Estrogen receptor (Homo sapiens) (UniProt P03372); test: qHTS assay for small molecule antagonists of estrogen receptor alpha signaling (AID 588513; active means well fitted curve in the direction sought with a large enough effect in the signal ratio, with a control signal flat, not every such curve was filed as active; the % refers to the signal ratio)
Procedure, shortened: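 ER-alpha-UAS-bla GripTite HEK 293 cells in 2% charcoal/dextran-treated FBS medium; compounds titrated (1:2, duplicate), then stimulated with 0.5 nM 17-beta-estradiol for 18 h at 37C. CCF4 beta-lactamase fluorescence; Hill-fit IC50 and efficacy.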

[4] = target: Estrogen receptor (Homo sapiens) (UniProt P03372); test: qHTS assay for small molecule agonists of estrogen receptor alpha signaling (AID 588514; calls by dose curve; further: nearly all actives have a fitted effect of over 70% in size)
Procedure, shortened: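 EC50 and efficacy came from Hill fits of beta-lactamase reporter signal (CCF4 dye, 2 h at room temperature) scaled between DMSO and 20 nM 17-beta-estradiol. Agonist mode: HEK293 ER-alpha-UAS-bla cells in charcoal/dextran-stripped serum medium, 18 h compound exposure at 37 C.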

[5] = target: Androgen receptor (Homo sapiens) (UniProt P10275); test: qHTS assay for small molecule agonists of androgen receptor signaling (AID 588515; active means well fitted curve in the direction sought with a large enough effect in the signal ratio, with a control signal flat; the % refers to the signal ratio); conditions: AR-UAS-bla HEK293, beta-lactamase ratio, agonist 16 h; active compounds read high
Procedure, shortened: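 Stimulation of an AR-responsive β-lactamase reporter in GripTite HEK293 cells was measured after 16 h compound exposure at 37 °C, via CCF4 fluorescence after 2 h RT. EC50 from Hill fits, normalized to R1881 at 30 nM.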

[6] = target: Androgen receptor (Homo sapiens) (UniProt P10275); test: qHTS assay for small molecule antagonists of androgen receptor signaling (AID 588516; active means well fitted curve in the direction sought with a large enough effect in the signal ratio, with a control signal flat, not every such curve was filed as active; the % refers to the signal ratio)
Procedure, shortened: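 AR-UAS-bla GripTite HEK 293 cells (2000/well) treated with compound titrations plus 10 nM R1881 for 16 h at 37C. Beta-lactamase read by CCF4 FRET (460/530 nm); IC50 from Hill fits, normalized to R1881 and DMSO control wells.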

Chain of Estrogen receptor (Homo sapiens) (P03372 whole entry, looked up): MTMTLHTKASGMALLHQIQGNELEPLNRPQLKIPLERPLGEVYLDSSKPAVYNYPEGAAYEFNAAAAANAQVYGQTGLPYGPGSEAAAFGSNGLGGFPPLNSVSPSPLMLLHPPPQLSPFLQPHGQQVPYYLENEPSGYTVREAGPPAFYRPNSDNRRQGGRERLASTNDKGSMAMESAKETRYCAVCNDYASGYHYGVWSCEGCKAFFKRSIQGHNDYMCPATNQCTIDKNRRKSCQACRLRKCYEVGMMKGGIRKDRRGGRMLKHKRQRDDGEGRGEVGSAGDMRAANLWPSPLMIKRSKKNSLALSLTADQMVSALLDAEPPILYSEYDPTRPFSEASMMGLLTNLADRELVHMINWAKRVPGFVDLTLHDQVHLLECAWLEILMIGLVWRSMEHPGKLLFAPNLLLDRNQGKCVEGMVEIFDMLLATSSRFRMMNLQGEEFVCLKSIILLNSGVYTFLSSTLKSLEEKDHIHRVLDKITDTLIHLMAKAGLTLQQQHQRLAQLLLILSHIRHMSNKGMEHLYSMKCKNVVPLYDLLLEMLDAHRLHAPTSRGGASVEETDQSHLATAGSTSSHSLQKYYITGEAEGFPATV
Chain of Androgen receptor (Homo sapiens) (P10275 whole entry, looked up): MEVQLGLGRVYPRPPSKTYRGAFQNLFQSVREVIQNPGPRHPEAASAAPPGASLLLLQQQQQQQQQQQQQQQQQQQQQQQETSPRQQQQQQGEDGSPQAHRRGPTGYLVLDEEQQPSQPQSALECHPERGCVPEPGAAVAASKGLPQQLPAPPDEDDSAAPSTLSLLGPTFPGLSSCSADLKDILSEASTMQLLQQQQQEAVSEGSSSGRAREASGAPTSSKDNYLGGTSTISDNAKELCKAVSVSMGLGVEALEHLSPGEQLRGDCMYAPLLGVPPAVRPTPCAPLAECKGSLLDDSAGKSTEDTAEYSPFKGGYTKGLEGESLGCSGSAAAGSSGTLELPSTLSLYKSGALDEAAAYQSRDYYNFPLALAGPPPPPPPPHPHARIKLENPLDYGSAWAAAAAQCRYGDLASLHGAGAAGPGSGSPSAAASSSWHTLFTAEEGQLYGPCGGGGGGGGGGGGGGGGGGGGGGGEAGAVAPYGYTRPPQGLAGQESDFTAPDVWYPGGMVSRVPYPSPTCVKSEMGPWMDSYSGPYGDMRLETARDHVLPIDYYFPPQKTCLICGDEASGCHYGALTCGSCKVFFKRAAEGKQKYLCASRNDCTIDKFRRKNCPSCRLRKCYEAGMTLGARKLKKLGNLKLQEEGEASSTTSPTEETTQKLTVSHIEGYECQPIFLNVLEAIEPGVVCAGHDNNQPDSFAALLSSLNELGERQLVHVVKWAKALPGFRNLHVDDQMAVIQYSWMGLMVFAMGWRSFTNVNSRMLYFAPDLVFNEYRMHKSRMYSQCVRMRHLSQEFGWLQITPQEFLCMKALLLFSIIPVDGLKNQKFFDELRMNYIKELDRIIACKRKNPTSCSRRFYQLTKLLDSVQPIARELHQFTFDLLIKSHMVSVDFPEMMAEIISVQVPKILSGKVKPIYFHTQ
Chain of Ubiquitin carboxyl-terminal hydrolase 1 (Homo sapiens) (O94782 whole entry, looked up): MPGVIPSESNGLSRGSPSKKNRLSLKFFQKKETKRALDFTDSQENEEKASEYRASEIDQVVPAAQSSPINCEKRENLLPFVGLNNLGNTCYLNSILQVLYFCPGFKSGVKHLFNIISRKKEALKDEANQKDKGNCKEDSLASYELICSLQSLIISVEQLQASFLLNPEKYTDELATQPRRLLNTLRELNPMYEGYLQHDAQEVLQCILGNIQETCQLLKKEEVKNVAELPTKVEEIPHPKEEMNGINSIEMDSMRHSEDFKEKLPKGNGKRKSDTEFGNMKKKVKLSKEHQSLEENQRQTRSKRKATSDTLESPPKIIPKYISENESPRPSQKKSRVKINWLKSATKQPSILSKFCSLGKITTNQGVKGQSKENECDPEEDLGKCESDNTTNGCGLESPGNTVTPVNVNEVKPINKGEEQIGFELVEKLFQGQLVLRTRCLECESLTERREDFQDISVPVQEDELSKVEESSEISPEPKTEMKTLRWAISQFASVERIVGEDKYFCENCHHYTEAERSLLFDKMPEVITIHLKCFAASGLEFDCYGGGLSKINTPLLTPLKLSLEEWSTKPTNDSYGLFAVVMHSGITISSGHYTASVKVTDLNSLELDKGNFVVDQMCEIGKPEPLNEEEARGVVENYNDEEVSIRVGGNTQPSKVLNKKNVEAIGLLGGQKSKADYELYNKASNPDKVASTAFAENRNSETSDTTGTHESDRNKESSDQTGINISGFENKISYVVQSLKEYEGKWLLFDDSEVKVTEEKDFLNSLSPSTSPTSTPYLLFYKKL
Chain of ATP-dependent 6-phosphofructokinase (Trypanosoma brucei brucei) (O15648 whole entry, looked up): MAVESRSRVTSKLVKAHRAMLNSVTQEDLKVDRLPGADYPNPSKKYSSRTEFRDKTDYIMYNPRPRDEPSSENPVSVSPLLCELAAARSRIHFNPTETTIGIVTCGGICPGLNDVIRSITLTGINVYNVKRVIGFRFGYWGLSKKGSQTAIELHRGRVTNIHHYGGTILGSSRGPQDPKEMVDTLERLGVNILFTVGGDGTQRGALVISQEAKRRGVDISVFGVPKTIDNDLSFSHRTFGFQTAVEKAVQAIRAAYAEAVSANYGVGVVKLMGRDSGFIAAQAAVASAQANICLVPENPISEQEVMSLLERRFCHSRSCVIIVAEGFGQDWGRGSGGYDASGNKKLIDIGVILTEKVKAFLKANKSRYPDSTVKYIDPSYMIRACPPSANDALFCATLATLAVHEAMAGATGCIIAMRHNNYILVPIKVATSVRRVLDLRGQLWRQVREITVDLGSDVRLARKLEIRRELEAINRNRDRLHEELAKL

Q: Which results are given for C=C(c1ccc(C(=O)O)cc1)c1cc2c(cc1C)C(C)(C)CCC2(C)C?
A: outcome [1]: inactive; Potency [2]: 22.4 µM (active)

Q: Cc1ccc(S(=O)(=O)NC(=O)NN2CC3CCCC3C2)cc1 (stereo not given) was tested. Which Potency [2] did it give?
A: Its Potency is “inactive”.

Q: Nc1nc(Cl)nc2c1ncn2[C@H]1C[C@H](O)[C@@H](CO)O1 was tested. Which Potency [2] did it give?
A: The Potency was “inactive”.

Q: Which outcome [1] does the source give for CN(C)C(=O)COC(=O)Cc1ccc(OC(=O)c2ccc(N=C(N)N)cc2)cc1 here?
A: The outcome was “inactive”.

Q: What about the Potency [2] of the same molecule?
A: The Potency was “inactive”.

Q: How did the Potency [2] turn out when S=c1nc[nH]c2nc[nH]c12 was run?
A: Its Potency is “inactive”.

Q: With C=CCc1cc(OC)c(O)c(C(=O)NCCO)c1 as the molecule, how does the outcome [1] read?
A: The outcome was “inactive”.

Q: And the Potency [2]?
A: Its Potency is “inactive”.

Q: For COc1c2occc2cc2ccc(=O)oc12, which Potency [2] is on record?
A: Its Potency is “inactive”.

Q: With CCC(C)(Oc1ccc(C2(c3ccc(OC(C)(CC)C(=O)O)cc3)CCCCC2)cc1)C(=O)O (stereo not given) as the molecule, how does the outcome [1] read?
A: The outcome was “inactive”.

Q: What about the Potency [2] of the same molecule?
A: The Potency was “inactive”.

Q: With N=C(N=C(N)N)N1CCOCC1 as the molecule, how does the outcome [1] read?
A: The outcome was “inactive”.

Q: What about the Potency [2] of the same molecule?
A: The Potency was “inactive”.

Q: Nc1cccc2c1CN(C1CCC(=O)NC1=O)C2=O (stereo not given) was tested. Which outcome [1] did it give?
A: Its outcome is “inactive”.

Q: And the Potency [2]?
A: Its Potency is “inactive”.

Q: CCC1=C(C)CN(C(=O)NCCc2ccc(S(=O)(=O)NC(=O)NC3CCC(C)CC3)cc2)C1=O (stereo not given) was tested. Which Potency [2] did it give?
A: Its Potency is “inactive”.

Q: How did the outcome [1] turn out when CS(=O)(=O)OCCCCOS(C)(=O)=O was run?
A: The outcome was “inactive”.

Q: And the Potency [2]?
A: The Potency was “inactive”.

Q: What about the outcome [3] of the same molecule?
A: Its outcome is “inactive”.

Q: And the outcome [4]?
A: The outcome was “inactive”.

Q: Which outcome [1] does the source give for CCCc1cc(=O)[nH]c(=S)[nH]1 here?
A: Its outcome is “inactive”.

Q: What about the Potency [2] of the same molecule?
A: Its Potency is “inactive”.

Q: What about the outcome [3] of the same molecule?
A: The outcome was “inactive”.

Q: And the outcome [4]?
A: The outcome was “inactive”.

Q: Which outcome [1] does the source give for Cc1cc2c(s1)Nc1ccccc1N=C2N1CCN(C)CC1 here?
A: Its outcome is “inactive”.

Q: What about the Potency [2] of the same molecule?
A: The Potency was “inactive”.

Q: Which results are given for COc1cc(OC)c(C(=O)CCCN2CCCC2)c(OC)c1?
A: outcome [1]: inactive; Potency [2]: inactive; activation [5]: 8.09%; outcome [6]: inactive

Q: For Cc1ccc(C)c(OCCCC(C)(C)C(=O)O)c1, which Potency [2] is on record?
A: The Potency was “inactive”.

Q: And the outcome [3]?
A: Its outcome is “inactive”.

Q: And the outcome [4]?
A: The outcome was “inactive”.

Q: What about the activation [5] of the same molecule?
A: The activation was 4.9% and 2.29%.

Q: What about the outcome [6] of the same molecule?
A: Its outcome is “inactive”.

Q: With CCCCCCCCOc1ccccc1C(=O)Nc1ccc(C(=O)OCC[N+](C)(CC)CC)cc1 as the molecule, how does the Potency [2] read?
A: Its Potency is 79.4 µM (active).

Q: O=C(O)c1cc(=O)c2c(OCC(O)COc3cccc4oc(C(=O)O)cc(=O)c34)cccc2o1 was tested. Which Potency [2] did it give?
A: The Potency was “inactive”.

Q: With COc1ccc(C2(C#N)CCC(C(=O)O)CC2)cc1OC1CCCC1 (stereo not given) as the molecule, how does the outcome [1] read?
A: The outcome was “inactive”.

Q: What about the Potency [2] of the same molecule?
A: Its Potency is “inactive”.

Q: Which results are given for O=C(NCCO[N+](=O)[O-])c1cccnc1?
A: outcome [1]: inactive; Potency [2]: inactive

Q: CC(S)C(=O)NCC(=O)O (stereo not given) was tested. Which outcome [1] did it give?
A: The outcome was “inactive”.

Q: And the Potency [2]?
A: The Potency was “inactive”.

Q: With Cc1cc2cc3c(C)cc(=O)oc3c(C)c2o1 as the molecule, how does the outcome [1] read?
A: The outcome was “inactive”.

Q: What about the Potency [2] of the same molecule?
A: Its Potency is “inactive”.

Q: Which results are given for NS(=O)(=O)c1cc(C(=O)O)c(NCc2ccco2)cc1Cl?
A: Potency [2]: inactive; outcome [3]: inactive; outcome [4]: inactive

Q: With CN1CCC(=C2c3ccccc3CCc3sccc32)CC1 as the molecule, how does the outcome [1] read?
A: The outcome was “inactive”.

Q: What about the Potency [2] of the same molecule?
A: Its Potency is “inactive”.

Q: For O=C(O)c1cn(-c2ccc(F)cc2)c2cc(N3CCNCC3)c(F)cc2c1=O, which outcome [1] is on record?
A: Its outcome is “inactive”.

Q: And the Potency [2]?
A: Its Potency is “inactive”.

Q: How did the outcome [1] turn out when CCOC(=O)c1c(C)n(C)c2ccc(O)cc12 was run?
A: The outcome was “inactive”.

Q: And the Potency [2]?
A: Its Potency is “inactive”.

Q: Which results are given for CCOc1cc(CC(=O)N[C@@H](CC(C)C)c2ccccc2N2CCCCC2)ccc1C(=O)O?
A: outcome [1]: inactive; Potency [2]: inactive

Q: For Nc1ccc(S(N)(=O)=O)cc1, which Potency [2] is on record?
A: The Potency was “inactive”.

Q: What does the source list for C[Se]CCC(N)C(=O)O (stereo not given)?
A: outcome [1]: inactive; Potency [2]: inactive

Q: How did the outcome [1] turn out when COC(=O)[C@H](Cc1ccccc1)NC(=O)[C@@H](N)CC(=O)O (H-Asp-Phe-OMe) was run?
A: The outcome was “inactive”.

Q: And the Potency [2]?
A: Its Potency is “inactive”.

Q: And the outcome [3]?
A: Its outcome is “inactive”.

Q: And the outcome [4]?
A: Its outcome is “inactive”.

Q: Which results are given for CN1C(C(=O)Nc2ccccn2)=C(O)c2sccc2S1(=O)=O?
A: outcome [1]: inactive; Potency [2]: inactive

Q: How did the outcome [1] turn out when CCN(CC)CCOc1ccc(Cc2ccccc2)cc1 was run?
A: Its outcome is “inactive”.

Q: What about the Potency [2] of the same molecule?
A: The Potency was “inactive”.

Q: Which results are given for O=C(OC1C[C@H]2CC[C@@H](C1)[N+]21CCCC1)C(O)(c1ccccc1)c1ccccc1 (stereo not given in full)?
A: outcome [1]: inactive; Potency [2]: inactive

Q: For CCC[C@@H]1C[C@@H](C(=O)N[C@@H]([C@H]2O[C@H](SC)[C@H](O)[C@@H](O)[C@H]2O)[C@@H](C)O)N(C)C1, which outcome [1] is on record?
A: Its outcome is “inactive”.

Q: And the Potency [2]?
A: The Potency was “inactive”.

Q: Cc1nc(Nc2ncc(C(=O)Nc3c(C)cccc3Cl)s2)cc(N2CCN(CCO)CC2)n1 was tested. Which outcome [1] did it give?
A: The outcome was “inactive”.

Q: What about the Potency [2] of the same molecule?
A: Its Potency is “inactive”.

Q: How did the Potency [2] turn out when c1ccc2[nH]c(-c3cscn3)nc2c1 was run?
A: The Potency was “inactive”.

Q: And the outcome [3]?
A: Its outcome is “inactive”.

Q: And the outcome [4]?
A: Its outcome is “inactive”.

Q: And the activation [5]?
A: Its activation is 7.31% and -15.4%.

Q: For CN(C)c1ccc2nc3ccc(=[N+](C)C)cc-3sc2c1, which outcome [4] is on record?
A: The outcome was “inactive”.

Q: Which Potency [2] does the source give for CCCOc1ccc2nc(NC(=O)OC)[nH]c2c1 here?
A: Its Potency is “inactive”.
